The results in this text go back to PubChem BioAssay (Tox21).

Structures are written as SMILES. Records with an inconclusive call do not appear. Entries that show only a call come without a potency. The source made the active and inactive calls. The call rests on the fitted dose curve.

5-hydroxytryptamine receptor 2A (Homo sapiens), sequence (P28223 whole entry, looked up): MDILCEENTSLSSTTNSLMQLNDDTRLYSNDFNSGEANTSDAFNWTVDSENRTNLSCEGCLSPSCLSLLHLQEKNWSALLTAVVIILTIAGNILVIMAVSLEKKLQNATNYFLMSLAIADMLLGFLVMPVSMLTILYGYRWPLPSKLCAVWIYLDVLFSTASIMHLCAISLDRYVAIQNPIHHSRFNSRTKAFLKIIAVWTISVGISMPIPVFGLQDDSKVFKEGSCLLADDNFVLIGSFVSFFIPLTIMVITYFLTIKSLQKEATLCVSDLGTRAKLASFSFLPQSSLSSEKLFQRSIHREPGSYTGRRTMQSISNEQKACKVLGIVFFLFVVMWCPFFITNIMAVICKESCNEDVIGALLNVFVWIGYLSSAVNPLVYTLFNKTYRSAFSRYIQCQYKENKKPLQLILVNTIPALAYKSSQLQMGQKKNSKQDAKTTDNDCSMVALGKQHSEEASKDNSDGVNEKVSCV

The assay has as its target 5-hydroxytryptamine receptor 2A (Homo sapiens) (UniProt P28223). Kind of assay: 5-hydroxytryptamine receptor 2A (HTR2A) small molecule agonists, cell-based qHTS assay (AID 1963587). Further: nearly all actives have a fitted effect of over 30% in size. Particulars: HTR2A-CHO cells, calcium flux fluorescence, agonist mode; series mostly up to 76.8 µM. An excerpt:
National Center for Advancing Translational Sciences [NCATS]
Division of Preclinical Innovation [DPI]
U.S. Environmental Protection Agency [EPA]
National Institutes of Environmental Health Sciences [NIEHS]
National Toxicology Program [NTP]
U.S. Food and Drug Administration [FDA]
The HTR2A receptor is a subtype of the 5-HT2 receptor that belongs to the serotonin receptor family and is a G protein-coupled receptor (GPCR). The HTR2A-CHO cell line stably expressing human 5-hydroxytryptamine receptor 2A (HTR2A) can be used for screening agonists of interactions between 5-HT2 and its ligands. The HTR2A-CHO calcium flux assay is a homogeneous fluorescence-based assay for detecting the intracellular calcium level using FDSS kinetic plate reader system.
HTR2A-CHO cells were dispensed at 2000 cells/3uL/well in 1536-well black-clear bottom plates using a Multidrop Dispenser. After the assay plates were incubated at a 37 C/5% CO2 incubator for 18 h, 3 uL of Dye Loading Buffer was transferred to the assay plate by a Flying Reagent Dispenser. The assay plates were incubated at 37 C for 1h. For agonist mode, 23 nL of compounds dissolved in DMSO, positive controls or DMSO only was transferred to the assay plate by a pin tool. The fluorescence intensity in the plates was measured using FDSS 7000EX kinetic plate reader for 2 min at 1 sec intervals.
In general terms: In qHTS, concentration-response curves come from the screen itself.
In the case of `COc1cccc(OC)c1C(=O)N[C@@H]1C(=O)N2[C@@H]1SC(C)(C)[C@@H]2C(=O)O`, the Potency result is “inactive”.

Turning to `CCC/C=C/C=O`, the Potency result was “inactive”.

In the case of `COCC(C)OC(C)=O` (stereo not given), the Potency result is “inactive”.

In the case of `N[C@@H](CCC(=O)Nc1ccc([N+](=O)[O-])cc1)C(=O)O`, the Potency result is “inactive”.

For the compound `O=C(O)c1ccc([N+](=O)[O-])cc1`, the Potency entry was “inactive”.

As to `O=C(O)/C=C/c1ccc(Cn2ccnc2)cc1`, the Potency entry is “inactive”.

Take `CN(C1CCCCC1)S(=O)(=O)c1ccccc1N`: the Potency result was “inactive”.

As to `CCCO[Si](OCCC)(OCCC)OCCC`, the Potency entry is “inactive”.

Consider `CC1(C)C(O)C(C)(C)C1O` (stereo not given), for which the Potency result is “inactive”.

As for `CSc1nnc(C(C)(C)C)c(=O)[nH]1`, the Potency entry was “inactive”.

Take `Cc1cc(N)no1`: the Potency entry was “inactive”.

As to `CCc1ccc(C)nc1`, the Potency result is “inactive”.

With `Cc1sccc1Br`, the Potency entry is “inactive”.

As to `C=CCS(=O)(=O)O`, the Potency entry was “inactive”.

Take `CC(=O)NCc1c(I)c(NC(C)=O)c(I)c(C(=O)O)c1I`: the Potency entry is “inactive”.

`CC(C)(C)C(=O)OCOP(=O)(COCCn1cnc2c(N)ncnc21)OCOC(=O)C(C)(C)C`: the Potency entry is “inactive”.

In the case of `O=C1NC2NC(=O)NC2N1` (stereo not given), the Potency entry is “inactive”.

In the case of `CC(=O)Oc1cccc(O)c1`, the Potency entry was “inactive”.

On to `COC(=O)/C=C(/C)N`, for which the Potency entry is “inactive”.

`CN(CC1(C)CCCO1)S(=O)(=O)c1ccc(Cl)c(S(N)(=O)=O)c1` (stereo not given): the Potency result was “inactive”.

Take `NCCNCCN`: the Potency entry is “inactive”.

Regarding `C=C[Si](OC(=C)C)(OC(=C)C)OC(=C)C`, the Potency result was “inactive”.

On to `COCCOCCOCCOCCOC`, for which the Potency entry was “inactive”.

For `Clc1cc(Cl)c(Cl)c(Cl)c1Cl`, the Potency result was “inactive”.

`O=C(O)CONC(=O)c1ccccc1`: the Potency result is “inactive”.

With `CC(C)C(=O)Nc1cccc(C2CN3CCSC3=N2)c1` (stereo not given), the Potency result is “inactive”.

On to `CCC(C)c1ccccc1O` (stereo not given), for which the Potency result was “inactive”.

For the compound `CC1=CCC(=O)O1`, the Potency result is “inactive”.

For `COc1ccc(OC)c(C(O)CNC(=O)CN)c1` (stereo not given), the Potency result was “inactive”.

With `COc1cc(Cl)ccc1Cl`, the Potency result was “inactive”.

Regarding `O=[N+]([O-])c1ccc(F)cc1F`, the Potency result is “inactive”.

On to `O=Cc1ccc(Cl)cc1`, for which the Potency entry was “inactive”.

`c1ccc2cnccc2c1`: the Potency result was “inactive”.

For the compound `COc1cccc(Br)c1`, the Potency entry is “inactive”.

As for `Cc1cccc2cccnc12`, the Potency entry is “inactive”.

Turning to `Cc1ccccc1S(=O)(=O)O`, the Potency result was “inactive”.

For the compound `O=[N+]([O-])c1ccc(/C=C/c2ccc([N+](=O)[O-])cc2S(=O)(=O)O)c(S(=O)(=O)O)c1`, the Potency result was “inactive”.

In the case of `CNCCO`, the Potency entry is “inactive”.

`FC(F)(F)c1cccc(Cl)c1`: the Potency result was “inactive”.

On to `CC/C=C\CC1=C(C)CCC1=O`, for which the Potency entry is “inactive”.
